# Measurements from PubChem BioAssay (Tox21).
# Results filed as inconclusive are left out. A number with no mark means an inactive call. The call rests on the fitted dose curve; in most records, active means well fitted cell-killing curve with a large enough effect in the repeat runs; inconclusive means weak or mixed curves, or effect the other way; inactive means flat fitted curve, though single readings scatter.
# Experiment: qHTS assay to identify small molecule agonists of the sonic hedgehog signaling (Shh) pathway - cell viability counter screen (AID 1259366); further: nearly all actives have a fitted effect of over 50% in size
# Details: NIH/3T3 Gli1-Luc viability, CellTiter-Fluor, 24 h; series mostly up to 92.4 µM; viability change, negative = cytotoxic: at the top concentration
# From the text: National Center for Advancing Translational Sciences [NCATS]
# NIH Chemical Genomics Center [NCGC]
# U.S. Environmental Protection Agency [EPA]
# National Institutes of Environmental Health Sciences [NIEHS]
# National Toxicology Program [NTP]
# U.S. Food and Drug Administration [FDA]
# The sonic hedgehog (Shh) pathway is essential for normal embryonic development. Dysregulation of the Shh pathway can cause severe developmental defects in organs. Therefore chemicals that interfere with the pathway are potential developmental toxicants. A cell line designated 3T3Gli1-Luc (DMB/OARSA/CFSAN/FDA, Laurel, MD), a NIH/3T3 derived clone containing stably integrated Gli1-Luc reporter is used to detect chemical interference of the Shh pathway, by changes in the expression of the firefly Luc gene under the control of the Gli1 transcriptional response element. This cell line was used to screen Tox21 libraries for identifying and prioritizing the potential developmental toxicants that interfere Shh pathway. The cytotoxicity of the compounds was tested in parallel by measuring the cell viability using CellTiter-Fluor assay system (Promega, Madison, WI) in the same wells.
# Tox21 Assay Protocol Summary:
# 3T3 Gli1-Luc cells were dispensed at 2,000 per well in 5uL of culture medium into white solid bottom 1536-well plates (Greiner Bio-One, Monroe, NC) using a Multidrop Combi (Thermo Scientific, Waltham, MA) dispenser. The assay plates were incubated at 37 C and 5% CO2 for 4hr, and then 23nL of compounds dissolved in DMSO and positive control were transferred using a Pintool station (Wako, San Diego, CA). The assay plates were incubated at 37C and 5% CO2 for 24hr. For viability read, after 23hr of compound treatment, 1uL of CellTiter-Fluor reagent (Promega Corporation, Madison, WI) was added to each well of the assay plates using Flying Reagent Dispenser (FRD, Aurora Discovery, San Diego, CA) and incubated the assay plates at 37C for 1hr. The fluorescence signal was quantified using a ViewLux plate reader (Perkin Elmer, Shelton, CT).
# On the % scale 0 is the no-effect control and ±100 the full control effect.
row,SMILES,"viability change, negative = cytotoxic"
1,C[C@]12C=CC(=O)C=C1CC[C@@H]1[C@@H]2CC[C@@]2(C)[C@H]1CC[C@]2(C)O,5.98% [at 42.5 µM]
2,[O-][Br+2]([O-])O,3.9% [at 42.5 µM]
3,COP(=O)(OC)O/C(C)=C/C(=O)N(C)C,2.86%
4,BrCC1CO1 (stereo not given),-2.06%
5,COc1cccc(C=O)c1,-4.85%
6,CC(O)CCl (stereo not given),-2.95%
7,CC(=O)OCC1=C(C(=O)O)N2C(=O)[C@@H](N)[C@H]2SC1,1.92% [at 19 µM]
8,N=C(N)[Se],-23.8%
9,CC(=O)CN(CC(C)=O)N=O,2.81%
10,C[C@H](N)C(=O)c1ccccc1,-7.6%
11,O=C1CC(=O)NC(=O)N1,-1.05%
12,OP(O)c1ccccc1,2.14%
13,CC(C)(C)NC[C@H](O)c1ccc(O)cc1Cl,3.19% [at 42.5 µM]
14,CCOC(=O)C(Cl)Cc1cc(-n2nc(C)n(C(F)F)c2=O)c(F)cc1Cl (stereo not given),-0.613%
15,CC1=C2[C@H]3OC(=O)[C@@H](C)[C@@H]3CC[C@@]2(C)C=CC1=O,-5.9% [at 42.5 µM]
16,CN(C)CCc1c[nH]c2cccc(OP(=O)(O)O)c12,11.4%
17,O=CCCl,0.913%
18,CCNc1nc(NCC)nc(SC)n1,-6.5%
19,CCSC(=O)Cl,8.19%
20,CCCC[N+](=O)[O-],3.38%

row,SMILES,"viability change, negative = cytotoxic"
1,CCCOc1nn(C(=O)NS(=O)(=O)c2ccccc2C(=O)OC)c(=O)n1C,-4.17%
2,O=C1CCCCC1Cl (stereo not given),2.09%
3,CCC1(CC)C(=O)C=CNC1=O,13.1% [at 42.5 µM]
4,C=CCc1cc(OC)c2c(c1)OCO2,-5.29%
5,BrCc1ccc(Br)cc1,-3.06%
6,Cc1ccc(S(=O)(=O)N[C@@H](CCCCN)C(=O)CCl)cc1,-1.69% [at 42.5 µM]
7,O=C(Cl)c1ccccc1,6.66%
8,Cc1ccc2cc(C)ccc2c1,0.846%
9,COc1ccc2c(C(=O)c3ccc(Cl)cc3)c(C)n(CC(=O)O)c2c1,-7.01% [at 42.5 µM]
10,O=C(NC(O)C(Cl)(Cl)Cl)NC(O)C(Cl)(Cl)Cl (stereo not given),-6.78% [at 42.5 µM]
11,O=C(Cl)C(Cl)(Cl)Cl,1.11%
12,Oc1ccc(Cc2ccc(O)cc2)cc1,-8.77%
13,CCOC(=O)C(SP(=S)(OC)OC)c1ccccc1 (stereo not given),5.77%
14,CCOC(=O)CCl,1.91%
15,O=c1[nH]c2ccccc2o1,-3.68%
16,COc1cc(CCN)cc(OC)c1OC,-20.6%
17,CC(=NC#N)N(C)Cc1ccc(Cl)nc1,10.8%
18,NC(=O)OCCCc1ccccc1,-1.17% [at 42.5 µM]
19,CC(C)(N)Cc1ccc(Cl)cc1,-7.02% [at 42.5 µM]
20,CCOP(=O)(CN(CCO)CCO)OCC,-0.105%
